Values joined by “and” are separate entries in the source; they are usually repeats but may differ in a detail not shown here. Equal values may be shown once. Compounds without any hit were thinned out: in the full panel of roughly 83,000, 20% have a hit.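 Negative percent growth values reflect cell death: -40 means 40% of the cells present at the start died, and -100 means all died.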 Active and inactive are the calls of the source. The calls were made as follows: active = growth percent below 10; inactive = the rest.
Experiments:
Experiment in all cases: NCI-60 one-dose screen, 48 h (100 = growth as untreated, 0 = no growth, -100 = all killed)
Details in all cases: 10 µM unless noted
NCI-H23 lung = test system: NCI-H23 lung
NCI-H226 lung = test system: NCI-H226 lung
NCI-H322M lung = test system: NCI-H322M lung
HOP-62 NSCLC = test system: HOP-62 NSCLC
NCI-H460 lung = test system: NCI-H460 lung
HOP-92 NSCLC = test system: HOP-92 NSCLC
NCI-H522 lung = test system: NCI-H522 lung
A549/ATCC NSCLC = test system: A549/ATCC NSCLC
786-0 renal = test system: 786-0 renal
COLO 205 colon = test system: COLO 205 colon

Measured: growth

Cc1ccc(S(=O)(=O)n2cc([C@@]3(O)C[C@H](CSC#N)OC3=O)c3ccccc32)cc1
inactive: NCI-H23 lung 82% | NCI-H226 lung 85.3% | NCI-H322M lung 106% | HOP-62 NSCLC 100% | NCI-H460 lung 86.3% | NCI-H522 lung 86.3% | A549/ATCC NSCLC 70.6% | 786-0 renal 95.6% | COLO 205 colon 59.2%
active: HOP-92 NSCLC -28.2%

CC1=C([Te]c2ccccc2)C(=O)c2ccccc2C1=O
active: NCI-H23 lung -33.9% | NCI-H226 lung -52.1% | NCI-H322M lung -22.8% | HOP-62 NSCLC -49.5% | NCI-H460 lung -57.7% | HOP-92 NSCLC -53.8% | A549/ATCC NSCLC -66.1% | 786-0 renal -46.2% | COLO 205 colon -83.6%

Cc1cc(N)ccc1N
inactive: NCI-H23 lung 105% | NCI-H226 lung 92% | NCI-H322M lung 95% | HOP-62 NSCLC 93.9% | NCI-H460 lung 106% | HOP-92 NSCLC 95.1% | NCI-H522 lung 106% | A549/ATCC NSCLC 98.2% | COLO 205 colon 120%

C=C[Se]CC(=O)/C=C/c1ccccc1
active: NCI-H322M lung 6%
inactive: NCI-H23 lung 70.1% | NCI-H226 lung 98% | HOP-62 NSCLC 13% | NCI-H460 lung 12.8% | HOP-92 NSCLC 104% | A549/ATCC NSCLC 32.3% | 786-0 renal 102% | COLO 205 colon 109%

O=[N+]([O-])c1cc(Br)c(O)c(Br)c1
inactive: NCI-H23 lung 101% | NCI-H226 lung 93.5% | NCI-H322M lung 105% | HOP-62 NSCLC 96.9% | NCI-H460 lung 107% | HOP-92 NSCLC 95.8% | NCI-H522 lung 92.7% | A549/ATCC NSCLC 98.9% | 786-0 renal 102% | COLO 205 colon 112%

O=P(O)(Nc1ccccc1)Nc1ccccc1
inactive: NCI-H23 lung 91.1% | NCI-H226 lung 102% | NCI-H322M lung 90.6% | HOP-62 NSCLC 83.3% | NCI-H460 lung 99.2% | HOP-92 NSCLC 89.1% | NCI-H522 lung 85.6% | A549/ATCC NSCLC 91% | 786-0 renal 93.7% | COLO 205 colon 115%

O=P1(N(CCCl)CCCl)NCCCO1 (configuration not stated)
inactive: NCI-H23 lung 112% | NCI-H226 lung 101% | NCI-H322M lung 104% | HOP-62 NSCLC 105% | NCI-H460 lung 104% | HOP-92 NSCLC 131% | NCI-H522 lung 109% | 786-0 renal 104% | COLO 205 colon 116%

CC[CH2][Sn]([Cl])([Cl])[CH2]CC.Oc1ccccc1C=NCCN=Cc1ccccc1O
inactive: NCI-H23 lung 56.4% and 34.2% | NCI-H226 lung 11% and 17.4% | NCI-H322M lung 105% and 92.4% | HOP-62 NSCLC 103% and 83.8% | NCI-H460 lung 110% and 90.5% | HOP-92 NSCLC 40% and 29.2% | A549/ATCC NSCLC 103% and 92.3% | 786-0 renal 65.2% and 59.1%
50.6% (inactive) and -12.1% (active): COLO 205 colon

O=C(NC1=NCC[Se]1)c1ccccc1O
inactive: NCI-H23 lung 65.6% | NCI-H226 lung 62.9% | NCI-H322M lung 49.4% | HOP-62 NSCLC 39% | NCI-H460 lung 16.2% | HOP-92 NSCLC 63.5% | NCI-H522 lung 60.9% | A549/ATCC NSCLC 56.8% | 786-0 renal 94.7% | COLO 205 colon 124%

CCOC(=O)P(=O)(OCC)OCC
inactive: NCI-H23 lung 112% | NCI-H226 lung 106% | NCI-H322M lung 82.6% | HOP-62 NSCLC 109% | NCI-H460 lung 116% | HOP-92 NSCLC 94.9% | A549/ATCC NSCLC 101% | 786-0 renal 113% | COLO 205 colon 112%

O=S(OO)c1cc(Cl)c(O)c(Cl)c1 (configuration not stated)
inactive: NCI-H23 lung 101% | NCI-H226 lung 109% | NCI-H322M lung 97.7% | HOP-62 NSCLC 105% | NCI-H460 lung 102% | HOP-92 NSCLC 92.1% | NCI-H522 lung 102% | A549/ATCC NSCLC 94.7% | 786-0 renal 97.1% | COLO 205 colon 117%

CC1(C)C=Cc2c(ccc3c2[N+]([O-])=C2C3=C[C@@]34NC(=O)[C@]5(CCCN5C3=O)C[C@@H]4C2(C)C)O1
inactive: NCI-H23 lung 63.2% | NCI-H226 lung 84.5% | NCI-H322M lung 67.5% | HOP-62 NSCLC 54.5% | NCI-H460 lung 26.9% | HOP-92 NSCLC 73.4% | NCI-H522 lung 25.6% | A549/ATCC NSCLC 54.7% | 786-0 renal 42.1% | COLO 205 colon 35.2%

O=S(=O)(F)c1cccc(Cl)c1C[P+](c1ccccc1)(c1ccccc1)c1ccccc1
inactive: NCI-H23 lung 108% | NCI-H226 lung 93.4% | NCI-H322M lung 97.9% | HOP-62 NSCLC 93.3% | NCI-H460 lung 106% | HOP-92 NSCLC 91.3% | A549/ATCC NSCLC 93.9% | 786-0 renal 104% | COLO 205 colon 99.9%

Cc1ccc(P(=O)(O)O)cc1
inactive: NCI-H23 lung 108% | NCI-H226 lung 99.2% | NCI-H322M lung 111% | HOP-62 NSCLC 120% | NCI-H460 lung 108% | HOP-92 NSCLC 120% | A549/ATCC NSCLC 102% | 786-0 renal 103% | COLO 205 colon 126%

Reference: PubChem BioAssay (NCI)
